# LASV entry inh = inhibitors of Lassa virus binding or cell entry; Potency, µM (highest dose often 37.9 µM), for inactives: at the highest dose activity change, negative = inhibition, most hits filed as inhibitors; 300,000 compounds, 1.2% hits; Lassa virus pseudotype entry inhibition, cell reporter; AID 540256; calls by dose curve; tested in HEK293 cells; further: potency means the concentration at half of the fitted maximal effect; nearly all actives have a fitted effect of over 50% in size
# FMDV antiviral = antivirals against foot and mouth disease virus | FMDV antiviral cell-based qHTS | Potency, µM (titrated, usually from 57.9 µM), inactives show top-dose activity change, negative = inhibition, hits mostly inhibitors | 410,000 compounds, 1.2% hits | AID 1159524; calls by dose curve; tested in HEK293T cells; further: read-out not given here; potency means the concentration at half of the fitted maximal effect; nearly all actives have a fitted effect of over 45% in size
# HCMV inh = blocks human cytomegalovirus replication. HFF cells, HCMV-luciferase reporter, 72 h; stronger effect = lower value. activity change, negative = inhibition, % at 57.5 µM. 410,000 compounds, 4.5% hits; in the data active means activity change below about -60%; inconclusive means no clear call, values can overlap the other calls; inactive means above about -39%
#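 Two-dose cell screen: HFF monolayers treated with compounds and infected with luciferase-expressing HCMV at 1 PFU/cell, 72 h at 37C, then lysed for luciferase measurement.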
# HCV inh = HCV inhibition; Huh7.5.1 HCVcc-Cre infection, luciferase reporter, 44 h; AID 651820; 340,000 compounds, 3.4% hits; Potency, µM (highest dose often 41.8 µM), for the others: at the highest dose activity change, negative = inhibition, most hits filed as inhibitors; active means well fitted inhibition curve with a large enough effect; inconclusive means small, poorly fitted or top-dose-only effect, or another doubt; inactive means no such curve, though single readings can be large or run the other way; further: potency means the concentration at half of the fitted maximal effect
#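 Seed cells (1,000/well) for 4 h; treat with compound and infect with HCVcc-Cre, moi about 0.5. Incubate 44 h, then detect luciferase activity.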
# Marburg entry inh = blocks Marburg virus binding to or entry into cells; Marburg virus pseudotyped entry inhibition, cell reporter; 300,000 compounds, 1.8% hits; Potency, µM (highest dose often 37.8 µM), for inactives: top-dose activity change, negative = inhibition, actives largely listed as inhibitors; AID 540276; calls by dose curve; tested in HEK293 cells; further: potency means the concentration at half of the fitted maximal effect
# The depositor's hits bear a star; ? = inconclusive; nt = no result shown; [ ] = another dose, or the depositor's remark. Shown are actives, neighbours in structure and some others; about 7.9% of the full set was active somewhere. On the % scale 0 is the no-effect control and ±100 the full control effect.
SMILES,LASV entry inh,FMDV antiviral,HCMV inh,HCV inh,Marburg entry inh
CCN1CCN(CCCN(Cc2ccco2)C(=S)Nc2ccc(C)c(Cl)c2)CC1,?,-3.5%,68.6,8.91µM*,?
Cc1ccc(-c2nnc(SCC(=O)Nc3ccc4c(c3)oc3ccccc34)n2C)c(Cl)c1,-20.0%,-22.2%,-86.0*,?,-24.9%
Cc1ccc(-c2nc(CN(C)C3CCOCC3)c(C)o2)s1,nt,0.1%,-11.0,-15.6%,nt
Cc1nc(Nc2cccc(F)c2)c2oc3ccccc3c2n1,-12.8%[46.1 µM],-7.0%,67.8,?,-29.0%[46.1 µM]
Cc1ccc(-c2csc(NC(=O)c3ccc(-c4ccccc4)cc3)n2)o1,nt,-21.7%,nt,8.91µM*,nt
COC(=O)c1ccc(NC(=O)CSc2nc3cc4ccccc4cc3[nH]2)cc1,2.6%[46.1 µM],16.4%,13.6,nt,?
O=C(c1ccc2c(c1)OCCO2)C1CCN(C(=O)c2ccc(F)c(F)c2)CC1,-5.9%,-43.8%,-67.5*,?,-10.9%
NC1=NC(=O)C2N=CN(COCCO)C2=N1 (stereo unspecified),nt,nt,nt,nt,4.3%
CCCCCOC(=O)C1C(c2ccccc2)C(C(=O)O)C1c1ccccc1 (stereo unspecified),-23.6%,-22.6%,-93.1*,23.9%,-1.5%
COc1cc2cc(CN(C(=O)NC3CCCCC3)C3CCCC3)c(=O)[nH]c2cc1OC,-2.1%,10.6%,-27.3,16.0%,6.5%
C/C=C/C(=O)OCC(=O)Nc1ccc(SC(F)F)cc1,-36.4%,9.2%,-76.2*,15.5%,-6.6%[46.1 µM]
CC[C@H]1Nc2ccc(OC)cc2[C@@H](NS(C)(=O)=O)[C@@H]1C,nt,nt,1.1,nt,nt
CCOC(=O)c1ccc(NC(=S)N(CCCN2CCCC2)Cc2ccco2)cc1,0.4%,8.0%,-31.6,10µM*,?
CCCn1c(N2CCN(Cc3ccc(Cl)cc3)CC2)nc2ccccc21,nt,-28.0%,-13.7,12.6µM*,nt
COc1ccc([N+](=O)[O-])cc1Nc1ncnc2ccccc12,-1.2%,-16.4%,-61.9*,?,-4.6%
O=C(Nc1ccccc1)Nc1ncc(C(F)(F)F)cc1Cl,nt,-8.5%,-29.7,nt,nt
COC(=O)[C@]12C[C@H](CC(=O)NCc3cccs3)C(=O)N(Cc3ccccc3)C1=C[C@H](C(C)C)O[C@@H]2C1CC1,nt,nt,-70.8*,nt,nt
COc1cccc(OC)c1OCCNCC1CSc2ccccc2O1 (stereo unspecified),?,-24.9%,?,?,25.9µM*
Clc1ccc2nc(N3CCNCC3)nc(-c3ccccc3)c2c1,?,-24.6%,?,10µM*,?
CCC(Sc1n[nH]c(=O)[nH]c1=O)C(=O)OCc1ccccc1 (stereo unspecified),12.2%,1.78µM*,-37.5,9.8%,10.4%
N#Cc1ccc(C#Cc2ccc3oc4ccccc4c(=O)c3c2)cc1,nt,3.6%,-15.3,6.9%,nt
COC(=O)C1=C(c2ccc(OC(F)(F)F)cc2)C[C@@H]2CC[C@H]1N2C(=O)NCc1ccc(F)cc1,nt,0.0%,-20.5,?,nt
CCOC(=O)c1ccc(NC(=S)N(CCCN2CCN(CC)CC2)Cc2ccco2)cc1,?,-6.2%,-35.2,?,?
CC(=O)OC1C(=O)OCC23CCC4(C)OC4C2OC2CC(OC(=O)C=CC=CC(=O)OCCC1C)C3(C)C21CO1 (stereo unspecified),?,nt,-96.4*,nt,?
COc1ccc(-c2cc(C(F)(F)F)nc(SCC(=O)NCc3ccc(OC)c(OC)c3)n2)cc1,11.9%[46.1 µM],-20.2%,-18.6,nt,3.8%[46.1 µM]
SMILES,LASV entry inh,FMDV antiviral,HCMV inh,HCV inh,Marburg entry inh
COC(=O)[C@H]1[C@H](CO)[C@H]2Cn3c(cccc3=O)[C@@H]1N2CC1CCCCC1,nt,nt,-13.3,nt,nt
S=C(Nc1ccc(Nc2ccccc2)cc1)Nc1ccccn1,?,-20.1%,-95.4*,10µM*,?
Cc1cc2c(C)nc(-c3ccccc3)nc2o1,29.2%,72.9%,30.3,3.55µM*,1.8%[46.1 µM]
Cc1ccc(Cl)cc1N1CCN(S(=O)(=O)c2cn(C)c(C)n2)CC1,0.5%[46.1 µM],2.1%,-3.1,nt,nt
COc1cc2c(cc1OC)[C@@H]1C(=O)c3ccc4c(c3O[C@@H]1CO2)C[C@H](C(C)C)O4,?,?,-93.8*,0.316µM*,7.08µM*
CNc1nc(-c2ccc3c(c2)CCN3C(=O)c2cccc(F)c2)cs1,nt,-22.4%,-9.7,11.2µM*,nt
CCOC(=O)c1sc(NC(=O)c2cc(-c3ccccc3C)nc3ccccc23)c(C#N)c1C,11.2µM*,?,-104.6*,7.08µM*,?
Cc1cc(C)c2nc(NNC(=O)c3cc(-c4cccs4)nc4ccccc34)sc2c1,?,?,-20.5,10µM*,?
CC(=O)c1cccc(NC(=O)CCc2nc3cccnc3n2Cc2cccs2)c1,-10.5%[46.1 µM],-20.0%,-32.7,nt,?
CCOc1ccccc1NC(=O)N1CCc2c(sc(C)c2CC)C1c1ccccc1 (stereo unspecified),-26.7%[46.1 µM],-24.0%,-11.7,nt,nt
CCN(CC)CCCC(C)Nc1nccc2c(Cl)cccc12 (stereo unspecified),?,-17.6%,-34.7,10µM*,?
CCOC(=O)c1ccc(NC(=S)N(CCCN2CCCC(C)C2)Cc2ccco2)cc1 (stereo unspecified),?,16.3%,-29.3,10µM*,?
CC(=O)N1CCc2cc(Br)cc(S(=O)(=O)CCC(=O)NCc3ccc(F)cc3)c21,?,3.8%,-15.7,nt,-1.8%[46.1 µM]
O=c1n(-c2ccccc2)c(=O)n2n1CC[C@H]1/C(=N\OC[C@@H](O)COCc3ccco3)[C@H]3O[C@@H]3[C@@H](O)[C@@H]12,nt,nt,nt,nt,-22.9%[14.2 µM]
COC(=O)C1=C(c2ccc(S(C)(=O)=O)cc2)C[C@@H]2CC[C@H]1N2C(=O)NCc1ccc(F)cc1,nt,-16.2%,-62.9*,?,nt
CCn1c(SCC(=O)Nc2cc(C)on2)nc2c(c1=O)SC(C)C2 (stereo unspecified),9.4%,nt,2.5,-13.8%,19.3%
CCOc1ccccc1Nc1nnc(SCC(=O)Nc2nc(-c3ccc(OC)cc3)cs2)s1,-2.2%[46.1 µM],9.6%,1.0,-15.3%,17.3%[46.1 µM]
CN1C(=O)C(CC(=O)Nc2ccc(F)cc2)N(CCCc2ccccc2)C1=S (stereo unspecified),?,?,?,-17.0%,11.2µM*
Cc1ncc(CN2CCCC(C(=O)c3ccc(C(C)(C)C)cc3)C2)s1 (stereo unspecified),nt,?,?,11.2µM*,nt
COc1ccc(-c2nc3n(n2)C(=O)C[C@@H](c2ccco2)S3)cc1,nt,nt,nt,nt,9.9%
Cc1c(C2Nc3ccccc3C2C)[nH]c2ccccc12 (stereo unspecified),nt,nt,-84.9*,nt,nt
CC(O)C1C=CC=CC(=O)OC2CC3OC4C5OC5(C)CCC4(COC(=O)C4OC4(C)C(O)CO1)C2(C)C31CO1 (stereo unspecified),nt,nt,-96.2*,nt,?
CCOC(=O)C1CCN(Cc2cnc(Oc3ccc(C(C)(C)C)cc3)s2)CC1,9.2µM*,-27.8%,-9.9,-11.1%,3.0%
S=C(Nc1ccccc1)Nc1ccccn1,nt,50.6%,30.6,nt,nt

# From PubChem BioAssay
